# Source: PubChem BioAssay AID1159580 (chemical genetic matrix, 2015)
# Out of some 5,500 compounds screened, about 2,000 (36%) were called active. About 18% were inconclusive and are not listed. The list shows a part of the results. A number with no mark means an inactive call. Rule as the data show it: active = normalized growth mostly below about 0.91 (no sharp cut-off); inconclusive = no clear call, values can overlap the other calls; inactive = mostly above about 0.92.
# Test: chemical genetic growth profiling, strain panel (AID 1159580);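 also: tested at 20 µM; growth read once vehicle control cultures reached saturation at 30 °C; 1 = growth at the plate median or of vehicle wells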
# Details: growth OD
# [1] = S. cerevisiae deletion strains, locus YAL013W, strain DEP1, stronger effect = lower value
# [2] = S. cerevisiae deletion strains, locus YBR229C, strain ROT2, stronger effect = lower value
# [3] = S. cerevisiae deletion strains, locus YCL061C, strain MRC1, stronger effect = lower value
# [4] = S. cerevisiae deletion strains, locus YDL101C, strain DUN1, stronger effect = lower value
# [5] = S. cerevisiae deletion strains, locus YDL134C, strain PPH21, stronger effect = lower value
# [6] = S. cerevisiae deletion strains, locus YDR150W, strain NUM1, stronger effect = lower value
# [7] = S. cerevisiae deletion strains, locus YEL061C, strain CIN8, stronger effect = lower value
# [8] = S. cerevisiae deletion strains, locus YGR078C, strain PAC10, stronger effect = lower value
# [9] = S. cerevisiae deletion strains, locus YHR030C, strain SLT2, stronger effect = lower value
# [10] = S. cerevisiae deletion strains, locus YHR087W, strain rtc3, stronger effect = lower value
# [11] = S. cerevisiae deletion strains, locus YJR075W, strain HOC1, stronger effect = lower value
# [12] = S. cerevisiae deletion strains, locus YLR039C, strain RIC1, stronger effect = lower value
# [13] = S. cerevisiae deletion strains, locus YLR058C, strain SHM2 (second series), stronger effect = lower value
# [14] = S. cerevisiae deletion strains, locus YLR085C, strain ARP6, stronger effect = lower value
# [15] = S. cerevisiae deletion strains, locus YLR262C, strain YPT6, stronger effect = lower value
# [16] = S. cerevisiae deletion strains, locus YML094W, strain GIM5, stronger effect = lower value
# [17] = S. cerevisiae deletion strains, locus YMR219W, strain ESC1, stronger effect = lower value
# [18] = S. cerevisiae deletion strains, locus YMR263W, strain SAP30, stronger effect = lower value
# [19] = S. cerevisiae deletion strains, locus YNL153C, strain GIM3, stronger effect = lower value
# [20] = S. cerevisiae deletion strains, locus YNL298W, strain CLA4 (second series), stronger effect = lower value
# [21] = S. cerevisiae deletion strains, locus YNL322C, strain KRE1, stronger effect = lower value
# [22] = S. cerevisiae deletion strains, locus YNR030W, strain Alg12, stronger effect = lower value
# [23] = S. cerevisiae deletion strains, locus YOL006C, strain TOP1, stronger effect = lower value
# [24] = S. cerevisiae deletion strains, locus YPL055C, strain LGE1, stronger effect = lower value
# [25] = S. cerevisiae deletion strains, locus YPL241C, strain CIN2, stronger effect = lower value
# [26] = S. cerevisiae deletion strains, locus YPR135W, strain CTF4, stronger effect = lower value
# [27] = S. cerevisiae deletion strains, locus YJR043C, strain POL32, stronger effect = lower value
# [28] = S. cerevisiae deletion strains, locus YMR307W, strain GAS1, stronger effect = lower value
smiles,measurement,setting,value
CC(C)(C)OC(=O)C(C)(C)S(=O)(=O)c1ccc(Cl)cc1,normalized growth,[1],1.01
same,normalized growth,[2],0.983
same,normalized growth,[3],0.979
same,normalized growth,[4],0.977
same,normalized growth,[5],0.995
same,normalized growth,[6],0.992
same,normalized growth,[7],1
same,normalized growth,[8],0.992
same,normalized growth,[9],0.955
same,normalized growth,[10],1.01
same,normalized growth,[11],0.973
same,normalized growth,"S. cerevisiae deletion strains, locus YKL190W, strain CNB1, stronger effect = lower value",0.994
same,normalized growth,[12],0.958
same,normalized growth,[13],1.01
same,normalized growth,[14],1.05
same,normalized growth,[15],0.927
same,normalized growth,[16],0.987
same,normalized growth,[17],0.995
same,normalized growth,[18],0.992
same,normalized growth,[19],0.98
same,normalized growth,[20],1.02
same,normalized growth,[21],0.984
same,normalized growth,[22],0.983
same,normalized growth,[23],1.01
same,normalized growth,[24],1.02
same,normalized growth,[25],1.01
same,normalized growth,[26],1.04
same,normalized growth,"S. cerevisiae strains, strain wild type, stronger effect = lower value",1
Cc1c(S(=O)(=O)c2ccc(Cl)cc2)cnc2cc(C(C)(C)C)nn12,normalized growth,[1],1.01
same,normalized growth,[2],1.02
same,normalized growth,[4],1
same,normalized growth,[5],1.03
same,normalized growth,[6],0.987
same,normalized growth,[7],1.01
same,normalized growth,[8],1.01
same,normalized growth,[9],1.07
same,normalized growth,[10],1.01
same,normalized growth,[27],1.01
same,normalized growth,[11],1.01
same,normalized growth,[12],1.03
same,normalized growth,[13],1.01
same,normalized growth,[14],1.02
same,normalized growth,[15],1.03
same,normalized growth,[16],1.01
same,normalized growth,[17],1.01
same,normalized growth,[18],0.982
same,normalized growth,[28],0.945
same,normalized growth,"S. cerevisiae deletion strains, locus YNL128W, strain TEP1, stronger effect = lower value",1.01
same,normalized growth,[19],1
same,normalized growth,[20],1.05
same,normalized growth,[21],1.01
same,normalized growth,[22],1.05
same,normalized growth,[23],1.06
same,normalized growth,[24],1.01
same,normalized growth,[25],0.996
same,normalized growth,[26],1.06
O=[N+]([O-])c1cc(Cl)ccc1S(=O)(=O)c1ccccc1,normalized growth,[1],0.987
same,normalized growth,[2],0.996
same,normalized growth,[3],0.994
same,normalized growth,[4],0.98
same,normalized growth,[5],0.999
same,normalized growth,[6],0.97
same,normalized growth,[7],0.969
same,normalized growth,[8],0.993
same,normalized growth,"S. cerevisiae deletion strains, locus YGR229C, strain SMI1, stronger effect = lower value",0.98
same,normalized growth,[9],0.836
same,normalized growth,[10],1.02
same,normalized growth,[27],0.978
same,normalized growth,[11],0.995
same,normalized growth,[12],0.634 (active)
same,normalized growth,[13],0.996
same,normalized growth,[14],0.796
same,normalized growth,[15],0.705 (active)
same,normalized growth,[16],0.933
same,normalized growth,[17],0.998
same,normalized growth,[18],0.996
same,normalized growth,[28],0.829
same,normalized growth,[19],0.985
same,normalized growth,[20],0.955
same,normalized growth,[21],0.987
same,normalized growth,[22],0.974
same,normalized growth,[24],0.996
same,normalized growth,[25],0.958
same,normalized growth,[26],0.803
